Among the test systems are DU-145 prostate; K-562 leukemia; MALME-3M melanoma; MDA-MB-231 breast; RXF 393 renal; SF-268 CNS; SF-295 CNS; SF-539 CNS; UACC-257 melanoma; M14 melanoma.
Holding throughout (assay): NCI-60 one-dose screen, 48 h (100 = growth as untreated, 0 = no growth, -100 = all killed)
Holding throughout (conditions): 10 µM unless noted

Compounds without any hit were thinned out: in the full panel of roughly 83,000, 20% have a hit.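 Negative percent growth values reflect cell death: -40 means 40% of the cells present at the start died, and -100 means all died.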 A number with no mark means an inactive call. The source made the active and inactive calls. Rule for the calls: active = growth percent below 10; inactive = the rest.

Regarding `Clc1cccc(NCOOC2(OOCNc3cccc(Cl)c3)CCCCC2)c1`, the growth is 73.3% in the experiment with DU-145 prostate; -41% (active) with K-562 leukemia; 74.5% with MALME-3M melanoma; 81.7% in the experiment with MDA-MB-231 breast; 108% in the experiment on RXF 393 renal; 73.1% in the experiment with SF-268 CNS. In addition, the growth in the experiment on SF-295 CNS was 74.8%; in the experiment with SF-539 CNS it was 16.4%; in the experiment on UACC-257 melanoma, 87.7%; in the experiment on M14 melanoma it was 60.4%.

Regarding `O=C(CC1(O)C(=O)N(Cc2ccccc2)c2ccc(F)cc21)c1ccc(C(=O)NCC2CCC3(CC2)OOC2(CCCCC2)OO3)cc1` (stereo not given), the growth is -94.3% (active) in the experiment on DU-145 prostate; -42.7% (active) in the experiment on K-562 leukemia; -69.2% (active) in the experiment with MALME-3M melanoma; -74% (active) in the experiment with MDA-MB-231 breast; -80.4% (active) with RXF 393 renal; -60.3% (active) in the experiment on SF-268 CNS. The growth in the experiment on SF-295 CNS was -14.1% (active); with SF-539 CNS, -84.8% (active); with UACC-257 melanoma, -2.89% (active); with M14 melanoma it was 15.3%.

For the compound `Fc1ccc(C2=CCNCC2)cc1`, the growth in the experiment on DU-145 prostate was 111%; in the experiment on K-562 leukemia, 108%; in the experiment on MALME-3M melanoma it was 95.5%; in the experiment with MDA-MB-231 breast, 80.7%; in the experiment with RXF 393 renal, 97.7%; with SF-268 CNS, 96.8%. The growth in the experiment with SF-295 CNS is 77.8%; in the experiment with SF-539 CNS, 93.4%; with UACC-257 melanoma, -21.6% (active); in the experiment with M14 melanoma it was 98.9%.

As to `COc1cc(/C=C/[N+](=O)[O-])c([N+](=O)[O-])cc1OC`, the growth in the experiment with DU-145 prostate is 38.6%; in the experiment with K-562 leukemia, 10.9%; in the experiment with MALME-3M melanoma, 11.7%; in the experiment with MDA-MB-231 breast, -12.1% (active); in the experiment with RXF 393 renal it was -92.9% (active); with SF-268 CNS, 48.3%. Also, the growth in the experiment with SF-295 CNS was 107%; with SF-539 CNS, -32.4% (active); with UACC-257 melanoma, 65.7%; with M14 melanoma, 7.35% (active).

In the case of `CCCC(=O)O[C@@H]1C[C@H]2C[C@@H](O[C@@H]3O[C@@H](C)[C@@H](O)[C@@H](O)[C@H]3OC)C[C@@H](C[C@@H](C)/C=C/C=C\C[C@@H]3O[C@@H](C[C@@H]3C)[C@@H](O)C[C@H]3C[C@@]1(O)C(=O)O3)O2`, the growth in the experiment with DU-145 prostate was 48.8%; with K-562 leukemia it was 21.2%; in the experiment on MALME-3M melanoma, 64.7%; in the experiment on MDA-MB-231 breast, 86.4%; in the experiment on RXF 393 renal it was 72.1%; in the experiment on SF-268 CNS, 80.1%. Moreover, the growth with SF-295 CNS is 7.39% (active); in the experiment on SF-539 CNS, 67.6%; with UACC-257 melanoma, 9.61% (active); with M14 melanoma it was 69.8%.

On to `N#CCCNc1ccccc1`, for which the growth was 116% in the experiment on DU-145 prostate; 98.3% in the experiment on K-562 leukemia; 120% in the experiment on MALME-3M melanoma; 111% with MDA-MB-231 breast; 106% in the experiment on RXF 393 renal; 97.7% in the experiment with SF-268 CNS. Further, the growth was 101% with SF-295 CNS, 98.1% in the experiment on SF-539 CNS, 118% in the experiment with UACC-257 melanoma and 112% in the experiment on M14 melanoma.

For `COc1cc(C=Nc2cccc(C(=O)O)c2)ccc1N(CCCl)CCCl`, the growth was 111% in the experiment with DU-145 prostate; 101% with K-562 leukemia; 84.4% with MALME-3M melanoma; 106% with MDA-MB-231 breast; 99.4% with RXF 393 renal; 113% with SF-268 CNS. The growth is 98.3% in the experiment with SF-295 CNS, 102% with SF-539 CNS, 85.1% in the experiment with UACC-257 melanoma and 104% with M14 melanoma.

In the case of `Cc1ccc(N2COOC3(OOC2)C2CC4CC(C2)CC3C4)cc1`, the growth in the experiment with DU-145 prostate is 109%; with K-562 leukemia, 72.6%; in the experiment on MALME-3M melanoma, 110%; in the experiment with MDA-MB-231 breast, 112%; with RXF 393 renal it was 115%; in the experiment on SF-268 CNS, 97.9%. Also, the growth with SF-295 CNS was 95.5%; with SF-539 CNS, 96.5%; in the experiment with UACC-257 melanoma, 95.3%; with M14 melanoma, 97.8%.

In the case of `C[N+](C)(C)Cc1cc(Cl)ccc1O`, the growth is 108% in the experiment on DU-145 prostate; 99.9% with K-562 leukemia; 93.2% in the experiment with MALME-3M melanoma; 109% in the experiment with MDA-MB-231 breast; 110% in the experiment with RXF 393 renal; 106% in the experiment on SF-268 CNS. Also, the growth with SF-295 CNS is 108%; in the experiment on SF-539 CNS, 102%; in the experiment on UACC-257 melanoma, 96.5%; in the experiment on M14 melanoma, 94.8%.

Regarding `COc1ccc2nc(NC(=O)COc3cc(/C=C\c4cc(OC)c(OC)c(OC)c4)ccc3OC)sc2c1`, the growth was 0.406% (active) with DU-145 prostate; 15.6% in the experiment with K-562 leukemia; 14.1% in the experiment on MALME-3M melanoma; 22.7% in the experiment with MDA-MB-231 breast; -19.9% (active) in the experiment with RXF 393 renal; 42.3% in the experiment with SF-268 CNS. The growth was -2.09% (active) with SF-295 CNS, -7.12% (active) in the experiment with SF-539 CNS, 59.5% in the experiment with UACC-257 melanoma and 22.9% with M14 melanoma.

For `O=C1NC(=O)C(=Cc2cn(CCCCCCn3c4ccccc4c(=O)c4ccccc43)c3ccccc23)C(=O)N1`, the growth with DU-145 prostate is 96.8%; with K-562 leukemia, 77.4%; in the experiment with MALME-3M melanoma, 95.8%; in the experiment on MDA-MB-231 breast it was 69.1%; with RXF 393 renal it was 127%; with SF-268 CNS, 94.5%. Moreover, the growth was 65.7% in the experiment with SF-295 CNS, 93% in the experiment with SF-539 CNS, 104% with UACC-257 melanoma and 94.1% with M14 melanoma.

For the compound `CC(=O)O[C@H](C[C@H](C(C)C)N(C)C(=O)[C@@H](NC(=O)[C@H]1CCCCN1C)C(C)C)c1nc(C(=O)NC2CCC(C(=O)O)CC2)cs1` (stereo not given in full), the growth in the experiment with DU-145 prostate is 41.1%; with K-562 leukemia, 22.8%; in the experiment with MALME-3M melanoma, 61.8%; in the experiment on MDA-MB-231 breast, 64.1%; in the experiment with RXF 393 renal, 44.1%; in the experiment on SF-268 CNS, 48.2%. Also, the growth with SF-295 CNS was 35.1%; in the experiment on SF-539 CNS, 27.5%; in the experiment with UACC-257 melanoma, 50%; with M14 melanoma it was 41.5%.

Regarding `COc1cccc2c1c(C(=O)c1ccco1)cn2Cc1ccc(F)cc1`, the growth in the experiment with DU-145 prostate is 100%; in the experiment on K-562 leukemia, 253%; with MALME-3M melanoma, 131%; in the experiment on MDA-MB-231 breast, 89.9%; in the experiment on RXF 393 renal, 131%; in the experiment on SF-268 CNS, 114%. Moreover, the growth with SF-295 CNS was 122%; in the experiment with SF-539 CNS, 113%; with UACC-257 melanoma, 104%; with M14 melanoma it was 131%.

Values taken from PubChem BioAssay (NCI).
